# About 79,000 compounds went through this panel and 15% of them were active in at least one assay; those are over-represented in the sample as a whole. Activity calls are given as the source filed them. No stated cut-off is given here; in the data, active means growth inhibition above about 70%; inactive means the rest.
# Experiments:
# [1] = NCI Yeast Anticancer Drug Screen. Data for the rad50 strain (AID 155);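 further: 0% = growth of vehicle-only cultures of the same strain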; conditions: S. cerevisiae rad50 strain growth inhibition; at 50.0 µM; stronger effect = higher value
# Outline: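 Yeast carrying a defined DNA repair defect were exposed to test compounds, and growth was compared with vehicle-treated controls to give percent inhibition.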
# [2] = NCI Yeast Anticancer Drug Screen. Data for the mec2-1 strain (AID 157); conditions: S. cerevisiae mec2-1 strain, at 50.0 µM, stronger effect = higher value
# Outline: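 Each compound was tested on mec2-1 yeast, a strain altered in DNA damage repair or cell cycle control. Growth inhibition is reported relative to vehicle.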
# [3] = NCI Yeast Anticancer Drug Screen. Data for the sgs1 mgt1 strain (AID 161);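 further: 0% = growth of cultures given vehicle only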; conditions: S. cerevisiae sgs1 mgt1 strain, at 50.0 µM, stronger effect = higher value
# Outline: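 Inhibition of yeast growth, normalised to vehicle-treated controls, is reported for a strain bearing genetic alterations in DNA damage repair.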
# [4] = NCI Yeast Anticancer Drug Screen. Data for the cln2 rad14 strain (AID 165);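 further: 0% = growth equal to vehicle treated cultures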; conditions: S. cerevisiae cln2 rad14 strain, at 50.0 µM, stronger effect = higher value
# Outline: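 Test compounds were added to cln2 rad14 yeast cultures; inhibition of growth was then determined by comparison with vehicle treatment.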
# [5] = NCI Yeast Anticancer Drug Screen. Data for the bub3 strain (AID 167); conditions: S. cerevisiae bub3 mutant strain, at 50.0 µM, stronger effect = higher value
# Outline: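 Compounds were applied to a genetically altered yeast strain carrying a cell-cycle control defect. Growth inhibition was scored against vehicle-treated controls.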
# [6] = NCI Yeast Anticancer Drug Screen. Data for the mlh1 rad18 strain (AID 175); conditions: S. cerevisiae mlh1 rad18 strain growth inhibition; at 50.0 µM; stronger effect = higher value
# Outline: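 Inhibition values reflect reduced growth of mutant yeast versus vehicle-treated controls following compound exposure; the mutations affect DNA damage repair.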
Structure (SMILES),growth inhibition [1],growth inhibition [2],growth inhibition [3],growth inhibition [4],growth inhibition [5],growth inhibition [6]
COc1cc2nccnc2cc1OC,10.1% (inactive),7.05% (inactive),3.35% (inactive),-7.45% (inactive),6.55% (inactive),21.2% (inactive)
CCOC(=O)N(C)N=NCCCl,15.2% (inactive),2.2% (inactive),-5.05% (inactive),-26.9% (inactive),8.2% (inactive),-4.9% (inactive)
CC(=O)CC(=O)NCCCN1CCCCC1,-28.7% (inactive),-52.1% (inactive),-30.4% (inactive),-5.1% (inactive),-34.4% (inactive),-33.4% (inactive)
NC(=S)N/N=C1\C(=O)NC(=O)C1c1ccccc1 (configuration not stated),4.75% (inactive),1.4% (inactive),3.45% (inactive),0.45% (inactive),15.6% (inactive),6.95% (inactive)
CC(O)c1ccc(N=NN(C)C)cc1 (configuration not stated),-2.5% (inactive),2.75% (inactive),-3.15% (inactive),-1.55% (inactive),0% (inactive),21.2% (inactive)
CN(C)c1ccc([N+](=O)[O-])c2c1CCC2,9.7% (inactive),-4.55% (inactive),7.25% (inactive),5.6% (inactive),6.85% (inactive),6.55% (inactive)
O=c1cn[nH]c2c(Br)cc(Br)cc12,12% (inactive),-0.3% (inactive),-1.6% (inactive),2.65% (inactive),-9.9% (inactive),16.4% (inactive)
NC(=O)C(NN=C1c2ccccc2-c2ccccc21)(c1ccccc1)c1ccccc1,41% (inactive),-0.2% (inactive),28% (inactive),42.8% (inactive),0.05% (inactive),18.7% (inactive)
Nc1nc(N)c(Nc2ccc(Cl)cc2)c(Cl)n1,50% (inactive),29.2% (inactive),66.3% (inactive),35.2% (inactive),40.9% (inactive),50.5% (inactive)
COc1cc2c3c(c1OC)C1(C=CC(=O)C=C1)CC3NCC2 (configuration not stated),-45.9% (inactive),-4.8% (inactive),-8.5% (inactive),-10.1% (inactive),-18.9% (inactive),-45.6% (inactive)
CC(=O)Oc1c(C(C)(C)C)cc([N+](=O)[O-])c(C)c1[N+](=O)[O-],97% (active),97.3% (active),94.9% (active),74.2% (active),94% (active),95.2% (active)
CCc1cc(C)cc(C(C)(C)C)c1,12.4% (inactive),-17.8% (inactive),25.1% (inactive),7.15% (inactive),-8.35% (inactive),22% (inactive)
O=C1CN(c2ccc(Cl)cc2)C(=O)CN1/N=C/c1ccc(O)c(O)c1,-37.1% (inactive),-10.8% (inactive),4.4% (inactive),-16.9% (inactive),-7.65% (inactive),-4.95% (inactive)
COc1cc2c(cc1OC)C1=NN(c3ccccc3)C(=O)C1CC2 (configuration not stated),22.8% (inactive),12.6% (inactive),12.3% (inactive),-7.2% (inactive),5.55% (inactive),18.8% (inactive)
CN(C=O)C1CCC2C3CC=C4CC(OC=O)CCC4(C)C3CCC21C (configuration not stated),1.35% (inactive),11.3% (inactive),3.85% (inactive),5.95% (inactive),-2.9% (inactive),-2% (inactive)
CC(=O)OC1CC(c2ccccc2)=NO1 (configuration not stated),-12.8% (inactive),-21.5% (inactive),-8.6% (inactive),-21.9% (inactive),-10.8% (inactive),-12.4% (inactive)
Cc1ccc(-c2cnc3c(n2)c(=O)[nH]c(=O)n3C)cc1,29.5% (inactive),19.1% (inactive),20.5% (inactive),13.8% (inactive),17.4% (inactive),35.6% (inactive)
CS/C(=N\S(=O)(=O)c1cc(C)c(Cl)cc1Cl)NNc1cnc2ccccc2n1,-12.1% (inactive),-23.4% (inactive),-7.1% (inactive),11.9% (inactive),-17.2% (inactive),1.7% (inactive)
N#CCCN(CCC#N)S(=O)(=O)c1ccccc1,-3% (inactive),5.65% (inactive),-4.9% (inactive),-4.2% (inactive),14.1% (inactive),-15.6% (inactive)

Structure (SMILES),growth inhibition [1],growth inhibition [2],growth inhibition [3],growth inhibition [4],growth inhibition [5],growth inhibition [6]
CC(=O)Nc1ccc(N=Nc2cccc(C)c2)cc1C,-1.6% (inactive),-1.6% (inactive),10.1% (inactive),-13.1% (inactive),2.4% (inactive),-7.2% (inactive)
CCOc1ncc(C(=O)c2ccc(C)cc2)c(OCC)n1,-8.55% (inactive),-20.4% (inactive),-6.2% (inactive),-58.9% (inactive),3.6% (inactive),-20.4% (inactive)
O=C(CCCn1ccnc1[N+](=O)[O-])NCCn1cncc1[N+](=O)[O-],0.65% (inactive),-8.2% (inactive),5.9% (inactive),7.6% (inactive),0.25% (inactive),-9.9% (inactive)
O=S1c2ccccc2N=C(c2ccc3ccccc3c2)CC1C1=CC=CCC1 (configuration not stated),-27.4% (inactive),-33.1% (inactive),-3.1% (inactive),-2.65% (inactive),3.85% (inactive),-11.8% (inactive)
Cc1ccccc1C(=O)N(C(C)C)C(C)C,12.8% (inactive),-6.45% (inactive),7.2% (inactive),-12.6% (inactive),15.2% (inactive),1% (inactive)
Cc1cn(C2CC(O)C(CO)C2C)c(=O)[nH]c1=O (configuration not stated),-7.45% (inactive),-11.8% (inactive),-17.2% (inactive),5.4% (inactive),-11.8% (inactive),-24.9% (inactive)
O=c1[nH]nc(-c2ccccc2)n1/N=C/c1c(O)ccc2ccccc12,8.15% (inactive),17.9% (inactive),9.15% (inactive),13.3% (inactive),15.4% (inactive),24.6% (inactive)
O=C(O)Cc1ccc2ccccc2c1Br,-8.5% (inactive),13.1% (inactive),1.8% (inactive),22.8% (inactive),-8.6% (inactive),14.3% (inactive)
CN(C)c1nc(Cl)cc2nc(Cl)cn12,0.25% (inactive),5.7% (inactive),2.5% (inactive),-0.35% (inactive),-8.15% (inactive),0.5% (inactive)
O=C(/C=C/c1ccc(Cl)c(Cl)c1)c1ccccc1,-7.1% (inactive),-52.9% (inactive),-7.9% (inactive),-16.9% (inactive),35% (inactive),-59.4% (inactive)
Cc1ccc(C)c(CNC(=O)NC(C)(C)C)c1,-10.2% (inactive),-4.25% (inactive),-6.65% (inactive),-63.8% (inactive),-11.2% (inactive),-0.75% (inactive)
N/C(CCOCC/C(N)=N\O)=N/O,16.8% (inactive),25.4% (inactive),-22.4% (inactive),-1.85% (inactive),-2.3% (inactive),6.5% (inactive)
CC(CO)NCc1ccccc1 (configuration not stated),-18.2% (inactive),-14.9% (inactive),-1.95% (inactive),3.95% (inactive),-29.6% (inactive),3.95% (inactive)
O=[N+]([O-])c1ccc(O)c(N=Cc2ccc(C=Nc3cc([N+](=O)[O-])ccc3O)cc2)c1,-24.9% (inactive),-19.8% (inactive),-13.8% (inactive),1.2% (inactive),-5.1% (inactive),-17.6% (inactive)
CC1=CC(=O)/C(=C/N2CCNC2=S)C(=O)O1,-24.6% (inactive),-20.6% (inactive),1.3% (inactive),5.65% (inactive),-31.3% (inactive),4.7% (inactive)
CCOC(=O)c1c(-c2ccc(Cl)cc2)c(C#N)c(=S)n(C2OC(COC(C)=O)C(OC(C)=O)C(OC(C)=O)C2OC(C)=O)c1C (configuration not stated),-0.4% (inactive),-8.75% (inactive),-1.75% (inactive),24.1% (inactive),17.5% (inactive),5.7% (inactive)
CCOC(=O)c1[nH]cc(C)c1-c1c[nH]c2ccccc12,31% (inactive),27.6% (inactive),20.4% (inactive),19.7% (inactive),-4.05% (inactive),41.2% (inactive)
O=C(OC(=O)c1cccc2ccccc12)c1cccc2ccccc12,-5.15% (inactive),-7.75% (inactive),2.3% (inactive),43.3% (inactive),12% (inactive),13.2% (inactive)

# — PubChem BioAssay (NCI)
